{"source": "ChEMBL document CHEMBL1201862", "about": "“PubChem BioAssay data set” (2004)", "note": "The whole screen tested about 400,000 compounds, of which about 2,100 (0.53%) were called active. Inconclusive results (about 14%) are left out. How the calls were made is not given here. Only a selection was taken, and actives are over-represented in it overall.", "data": [{"target": "Ataxin-2 (Homo sapiens) (UniProt Q99700)", "sequence (Q99700 whole entry)": "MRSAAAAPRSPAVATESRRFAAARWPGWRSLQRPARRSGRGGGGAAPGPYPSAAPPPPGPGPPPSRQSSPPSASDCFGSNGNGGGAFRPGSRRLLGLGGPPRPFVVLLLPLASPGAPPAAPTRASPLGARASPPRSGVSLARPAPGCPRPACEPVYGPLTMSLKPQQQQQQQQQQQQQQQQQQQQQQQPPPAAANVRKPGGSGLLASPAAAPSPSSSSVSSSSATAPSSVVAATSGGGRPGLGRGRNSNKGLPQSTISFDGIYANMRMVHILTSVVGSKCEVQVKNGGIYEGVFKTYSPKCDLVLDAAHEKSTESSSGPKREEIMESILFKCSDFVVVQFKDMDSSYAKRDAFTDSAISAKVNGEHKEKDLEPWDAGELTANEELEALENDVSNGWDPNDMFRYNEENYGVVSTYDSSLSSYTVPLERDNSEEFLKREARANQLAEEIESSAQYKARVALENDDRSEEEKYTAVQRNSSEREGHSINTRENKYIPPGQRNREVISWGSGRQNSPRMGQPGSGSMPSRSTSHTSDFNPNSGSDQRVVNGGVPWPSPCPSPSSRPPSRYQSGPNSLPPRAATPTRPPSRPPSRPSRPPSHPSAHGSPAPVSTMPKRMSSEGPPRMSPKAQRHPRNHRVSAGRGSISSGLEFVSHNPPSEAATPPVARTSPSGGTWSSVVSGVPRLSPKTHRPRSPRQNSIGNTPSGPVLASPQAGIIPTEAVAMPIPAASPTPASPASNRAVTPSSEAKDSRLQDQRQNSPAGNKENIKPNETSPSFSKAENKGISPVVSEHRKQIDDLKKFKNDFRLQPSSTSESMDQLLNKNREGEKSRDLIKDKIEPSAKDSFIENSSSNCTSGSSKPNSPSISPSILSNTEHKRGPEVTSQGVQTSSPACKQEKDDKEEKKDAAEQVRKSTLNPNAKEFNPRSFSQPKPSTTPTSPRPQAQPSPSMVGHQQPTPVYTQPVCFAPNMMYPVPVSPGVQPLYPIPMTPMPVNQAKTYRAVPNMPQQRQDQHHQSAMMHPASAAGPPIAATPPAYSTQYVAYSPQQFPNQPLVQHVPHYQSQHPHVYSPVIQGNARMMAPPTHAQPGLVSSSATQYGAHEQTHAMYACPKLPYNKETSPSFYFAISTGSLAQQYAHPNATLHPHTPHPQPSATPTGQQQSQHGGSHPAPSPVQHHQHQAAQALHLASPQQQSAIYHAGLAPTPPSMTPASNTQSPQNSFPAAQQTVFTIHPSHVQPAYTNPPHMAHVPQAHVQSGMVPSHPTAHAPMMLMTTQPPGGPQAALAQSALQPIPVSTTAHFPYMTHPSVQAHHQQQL", "test": "qHTS for Inhibitors of ATXN expression.", "assay_type": "functional", "values": [{"smiles": "N#C/C(=C\\c1cc(Cl)cc(Cl)c1O)C(=O)NC1CCCCC1", "Potency": "inactive"}, {"smiles": "CCN(C(=O)COC(=O)CCC(=O)c1ccc(Cl)cc1)c1c(N)n(Cc2ccccc2)c(=O)[nH]c1=O", "Potency": "inactive"}, {"smiles": "COc1cccc(/C=N/NC(=O)NC2CCCCC2)c1O", "Potency": "inactive"}, {"smiles": "CN(C)S(=O)(=O)c1cccc(NC(=O)Cn2cc(C(F)(F)F)cc(Cl)c2=O)c1", "Potency": "inactive"}, {"smiles": "Cc1ccc2nc(NCC(N)=O)nc(-c3ccccc3)c2c1", "Potency": "inactive"}, {"smiles": "CCOC(=O)c1c(C)[nH]c(C)c1C(=O)COC(=O)c1ccc([N+](=O)[O-])s1", "Potency": "inactive"}, {"smiles": "O=C(NNC(=O)c1cc(-c2cccnc2)nc2ccccc12)Nc1ccc(Cl)cc1", "Potency": "inactive"}, {"smiles": "N#Cc1nc(/C=C/c2ccc(F)cc2)oc1N1CCCCCC1", "Potency": "inactive"}, {"smiles": "CC(NC(=O)OC(C)(C)C)C(=O)Oc1ccc2ccc(=O)oc2c1", "note": "(configuration not stated)", "Potency": "inactive"}, {"smiles": "COc1ccc(C(=O)COC(=O)c2sc(C)nc2C)cc1OC", "Potency": "inactive"}, {"smiles": "CCN1/C(=C\\c2ccc3ccccc3[n+]2CC)Sc2cc(C)ccc21", "Potency": "44.7 µM (active)"}, {"smiles": "COC(=O)[C@]12CCCCC=C1N(CCC1=CCCCC1)C(=O)[C@H](CC(=O)N1CCN(C(=O)c3ccco3)CC1)C2", "Potency": "22.4 µM (active)"}, {"smiles": "COc1ccc(C23CC4CC(CC(C4)C2)C3)cc1C(=O)NCCN(C)C", "Potency": "22.4 µM (active)"}, {"smiles": "Nc1ccc(/C=C/C(=O)c2cccs2)cc1", "Potency": "inactive"}, {"smiles": "COc1ccc(-c2c(C)c3ccc(O)c(CN4CCOCC4)c3oc2=O)cc1OC", "Potency": "inactive"}, {"smiles": "CC1CCCC(NC(=O)c2ccc3c(SCC(=O)O)c4c(nc3c2)CCC4)C1C", "note": "(configuration not stated)", "Potency": "inactive"}, {"smiles": "CCOC(=O)NN=C1c2ccccc2-c2nc3nonc3nc21", "Potency": "3.77 µM (active)"}, {"smiles": "CCOc1ccc(/C=C/c2nc(C#N)c(NCCCOC)o2)cc1", "Potency": "inactive"}, {"smiles": "COCCCn1c(=N)c(C(=O)NCC2CCCO2)cc2c(=O)n3cc(C)ccc3nc21", "note": "(configuration not stated)", "Potency": "inactive"}, {"smiles": "CCOc1cc(C(=O)O)ccc1OCCOc1ccccc1", "Potency": "inactive"}, {"smiles": "N#Cc1ccc(C(=O)CSc2nnc(-c3ccc(C(F)(F)F)cn3)s2)cc1", "Potency": "inactive"}, {"smiles": "Cc1ccn2c(Nc3ccccc3C)c(-c3ccccn3)nc2c1", "Potency": "15.8 µM (active)"}, {"smiles": "Cc1cc(NC(=O)CCC(=O)N(CC(=O)NC2CCCC2)Cc2ccccc2Cl)no1", "Potency": "inactive"}, {"smiles": "CCCCNC(=O)COC(=O)c1c2c(nc3ccccc13)/C(=C\\c1cccs1)CC2", "Potency": "inactive"}, {"smiles": "CC1CCCCC1NC(=O)CCn1c(=S)[nH]c2ccccc2c1=O", "note": "(configuration not stated)", "Potency": "inactive"}, {"smiles": "CCS(=O)(=O)c1nc(S(=O)(=O)c2ccc(Cl)cc2)c(N2CCN(CCO)CC2)s1", "Potency": "inactive"}, {"smiles": "Cc1cc(C)c(S(=O)(=O)Nc2cc(SCC(=O)O)c(O)c3ccccc23)cc1C", "Potency": "20 µM (active)"}, {"smiles": "COC(=O)c1ccc(COc2cccn3c(N(C)C(=O)CCC4CCCC4)c(C)nc23)cc1", "Potency": "35.5 µM (active)"}, {"smiles": "Cc1csc(NC(=O)c2cc(O)nc3ccc(S(=O)(=O)N4CCOCC4)cc23)n1", "Potency": "inactive"}, {"smiles": "N#Cc1nccc2ccc(OCc3ccc(Br)cc3)cc12", "Potency": "inactive"}, {"smiles": "COC(C(=O)N/N=C(\\C)CC(=O)Nc1ccc(N(C)C)cc1)c1ccccc1", "note": "(configuration not stated)", "Potency": "31.6 µM (active)"}, {"smiles": "CCOC(=O)c1cc2c(=O)n3ccccc3nc2n(CCCOC)/c1=N\\C(C)=O", "Potency": "inactive"}, {"smiles": "CC(=O)c1ccc2noc(-c3ccc(C)cc3)c2c1", "Potency": "inactive"}, {"smiles": "Cc1ccc(CSc2nc3ccccc3c(=O)n2C)cc1", "Potency": "inactive"}, {"smiles": "Cc1ccc(CNC(=O)C2CCN(c3nnc(N4CCCC4=O)s3)CC2)cc1", "Potency": "inactive"}, {"smiles": "C/C(=N\\NC(=O)c1cc2ccccc2cc1O)c1cccs1", "Potency": "inactive"}, {"smiles": "O=C1CCCc2nc3c(cc21)C(O)Oc1c-3ccc2ccccc12", "note": "(configuration not stated)", "Potency": "inactive"}, {"smiles": "O=C(c1cn(-c2ccccc2)nc1-c1cccnc1)N1CCN(S(=O)(=O)c2ccccc2F)CC1", "Potency": "inactive"}, {"smiles": "CCCNC(=O)c1ccc2c(O)c(O)c(-c3ccsc3)nc2c1", "Potency": "inactive"}, {"smiles": "Cc1ccc2nc(Cl)c(CNCc3ccccc3)cc2c1", "Potency": "inactive"}, {"smiles": "O=C(NC1CCN(Cc2ccccc2)CC1)c1ccc(Cn2c(=S)[nH]c3ccc(N4CCOCC4)cc3c2=O)cc1", "Potency": "inactive"}, {"smiles": "CCc1cccc2sc(N3CCN(C(=O)c4ccc([N+](=O)[O-])o4)CC3)nc12", "Potency": "39.8 µM (active)"}, {"smiles": "O=C1Nc2c(Br)cc(Br)c3cccc1c23", "Potency": "inactive"}, {"smiles": "CCC(C)Sc1cccc(-c2nc3cnccn3c2NC2CCCCC2)c1", "note": "(configuration not stated)", "Potency": "inactive"}, {"smiles": "Cc1cc(=O)oc2c3c4c(cc12)OCCN4CCC3", "Potency": "inactive"}, {"smiles": "CCn1c(/C=C/c2ccc(O)cc2)nc2ccccc2c1=O", "Potency": "inactive"}, {"smiles": "Cc1cc(=O)oc2cc(O[C@@H]3O[C@H](CO)[C@H](O)[C@H](O)[C@H]3O)ccc12", "Potency": "inactive"}, {"smiles": "CCCS(=O)(=O)N1CCN=C1SCc1ccc(C)cc1", "Potency": "inactive"}, {"smiles": "CCn1c(C)nc2cc(C(=O)N/N=C(\\C)c3ccccc3O)ccc21", "Potency": "inactive"}, {"smiles": "CN(C)c1ccc(C=Cc2nccc3ccccc23)cc1", "Potency": "inactive"}, {"smiles": "CCCOC(=O)c1c(NC(=O)c2nc3ncccn3n2)sc(C(N)=O)c1C", "Potency": "inactive"}, {"smiles": "OC(c1cccc(Cl)c1)c1nc(-c2ccc(C(F)(F)F)cc2)c[nH]1", "note": "(configuration not stated)", "Potency": "39.8 µM (active)"}, {"smiles": "CCCCc1c(-c2ccc(F)cc2F)ncn1CCc1ccccc1OC", "Potency": "35.5 µM (active)"}, {"smiles": "COc1cccc(C2C=C(c3ccc(OC)cc3OC)Nc3nnnn32)c1", "note": "(configuration not stated)", "Potency": "inactive"}, {"smiles": "COc1ccccc1CCNC(=O)CCNS(=O)(=O)c1ccc(NC(C)=O)cc1", "Potency": "inactive"}, {"smiles": "O=C(COc1ccccc1F)Nc1ccc(Cl)c(-c2nc3ccccc3[nH]2)c1", "Potency": "39.8 µM (active)"}, {"smiles": "O=C(CCC(=O)N1CCOc2ccc(Cl)cc21)NCCCN1CCC(Cc2ccccc2)CC1", "Potency": "26.7 µM (active)"}, {"smiles": "C[C@H]1CN([C@@H](C)CO)S(=O)(=O)c2ccc(Br)cc2O[C@@H]1CN(C)Cc1ccccc1", "Potency": "39.8 µM (active)"}, {"smiles": "O=C(Nc1cccc(NC(=O)c2cc([N+](=O)[O-])ccc2Cl)n1)c1cc([N+](=O)[O-])ccc1Cl", "Potency": "22.4 µM (active)"}, {"smiles": "CCOC(=O)CCc1c(C)c2ccc3c(c2oc1=O)CN(CCCO)CO3", "Potency": "inactive"}, {"smiles": "CCN(CC)C(=O)CSc1nc2ccccc2c(=O)n1CCC(=O)N1CCN(c2ccccc2)CC1", "Potency": "inactive"}, {"smiles": "CCOc1cc(/C=C2/C(=N)N3N=C(CC(=O)N4CCCC4)SC3=NC2=O)ccc1O", "Potency": "inactive"}, {"smiles": "COc1ccc(/N=C/C2=C(O)c3c(sc(C)c3C)N(C)S2(=O)=O)cc1", "Potency": "inactive"}, {"smiles": "CC(C)CC1c2[nH]c3ccccc3c2CCN1C(=O)CCC(=O)N(C)C", "note": "(configuration not stated)", "Potency": "inactive"}, {"smiles": "O=C(CCCSc1nc(O)c2ccccc2n1)c1ccccc1", "Potency": "inactive"}, {"smiles": "CC(=O)Nc1ccc(NC(=O)c2cc(=O)c3ccc(C)cc3o2)cc1", "Potency": "inactive"}, {"smiles": "CCC/C=C/c1ccc(CN2C(CC(C)C)C(=O)N(Cc3cn(CCC4OCCO4)nn3)CCS2(=O)=O)cc1", "note": "(configuration not stated)", "Potency": "35.5 µM (active)"}, {"smiles": "COc1cc2nc(NC(=O)c3ccc(S(=O)(=O)N4CCCC4)cc3)sc2cc1OC", "Potency": "inactive"}, {"smiles": "Cc1ccc(C)c(OCC(O)CN2CCC(Cc3ccccc3)CC2)c1", "note": "(configuration not stated)", "Potency": "39.8 µM (active)"}, {"smiles": "Cc1ccc(C2C=C(c3ccc(F)cc3)Nc3nc(CCCO)nn32)cc1", "note": "(configuration not stated)", "Potency": "inactive"}, {"smiles": "Cc1ccc(CN2CCC(CNC(=O)Nc3ccc(Cl)cc3)C2)cc1", "note": "(configuration not stated)", "Potency": "39.8 µM (active)"}, {"smiles": "CCCCc1c(-c2ccccc2OC)ncn1C1CCCC1", "Potency": "22.4 µM (active)"}, {"smiles": "CN(C)c1cccc(C(=O)OCc2cc(=O)oc3cc(O)ccc23)c1", "Potency": "inactive"}, {"smiles": "O=C(CCn1c(=S)oc2ccccc21)Nc1ccccc1F", "Potency": "inactive"}, {"smiles": "CCc1nc2ccccc2c(C(=O)OCC(=O)C(C)(C)C)c1C", "Potency": "inactive"}, {"smiles": "Cc1ccc(NC(=O)CSc2cccc3cccnc23)c(C)c1", "Potency": "39.8 µM (active)"}, {"smiles": "Cc1nc2c(sc(=S)n2Cc2ccco2)c(=O)n1CC(=O)Nc1ccc(F)cc1", "Potency": "39.8 µM (active)"}, {"smiles": "CCCCNC(=O)CN1C(=O)c2cccc(N)c2C1=O", "Potency": "inactive"}, {"smiles": "COc1ccc(/C=N/n2cnc3c4cc(C)ccc4nc-3c2O)cc1CN1CCCC1", "Potency": "39.8 µM (active)"}, {"smiles": "COc1ccc(NC(=O)CSc2c3c(nc4cc(Cl)ccc24)CCCC3)cc1OC", "Potency": "31.6 µM (active)"}, {"smiles": "CCOc1ccc(N2CC(c3nc4ccccc4n3CCCOc3ccccc3)CC2=O)cc1", "note": "(configuration not stated)", "Potency": "22.4 µM (active)"}, {"smiles": "COc1ccccc1CNc1nc(NCc2ccc(C(C)C)cc2)c2sccc2n1", "Potency": "31.6 µM (active)"}, {"smiles": "CCn1c2ccccc2nc2cc3c(cc21)c(Cl)c(=O)c1ccccc13", "Potency": "7.94 µM (active)"}, {"smiles": "CC(CN1CCCCC1)OC(=O)c1ccco1", "note": "(configuration not stated)", "Potency": "inactive"}, {"smiles": "COc1ccccc1/C=C/C1(C(=O)NC2CCCC2)CC(=O)N1c1ccc(F)cc1", "note": "(configuration not stated)", "Potency": "14.1 µM (active)"}, {"smiles": "COc1ccc(-n2c(NC(=O)c3ccco3)c(C#N)c3nc4ccccc4nc32)cc1", "Potency": "inactive"}, {"smiles": "Cc1ccnc2c1ccc1c(C)ccnc12", "Potency": "5.32 µM (active)"}, {"smiles": "O=C(NC(=O)c1c(F)cccc1F)O/N=C1\\CCCc2occc21", "Potency": "inactive"}, {"smiles": "Cc1ccc2nc3c(cc(C#N)c(=O)n3-c3nccs3)c(=O)n2c1", "Potency": "inactive"}, {"smiles": "COC(=O)[C@H](Cc1ccccc1)NC(=O)NCc1ccccc1", "Potency": "inactive"}, {"smiles": "CCOc1ccc(C2C(C(=O)Nc3ccccc3)=C(C)N=c3s/c(=C/c4cccc(OCC(=O)O)c4)c(=O)n32)cc1", "note": "(configuration not stated)", "Potency": "inactive"}, {"smiles": "CCCCNC(=O)c1cc2nc(-c3ccc(OC)cc3)cc(C(F)(F)F)n2n1", "Potency": "inactive"}, {"smiles": "Oc1cccc(Nc2c3ccccc3nc3ccccc23)c1", "Potency": "inactive"}, {"smiles": "NNC(=O)c1cccc(Cn2cc(Br)c([N+](=O)[O-])n2)c1", "Potency": "inactive"}, {"smiles": "COc1ccc(C(=O)/C=C/C(=O)N(CC(=O)NC2CCCCC2)Cc2ccccc2OC)c(O)c1", "Potency": "26.7 µM (active)"}, {"smiles": "Cc1nn(Cc2ccccc2Cl)c(C)c1C(=O)N(C)CC(=O)Nc1cccc(F)c1", "Potency": "inactive"}, {"smiles": "CCCNC(=O)c1ccc2c(O)c(O)c(-c3ccc(C)cc3)nc2c1", "Potency": "inactive"}, {"smiles": "Cc1ccc(S(=O)(=O)N2CCCc3cc(NS(=O)(=O)c4ccccc4)ccc32)cc1", "Potency": "39.8 µM (active)"}, {"smiles": "CCN(CC)c1ccc2cc(-c3nc4ccccc4[nH]3)c(=O)oc2c1", "Potency": "inactive"}, {"smiles": "CCOc1ccccc1-n1c(C)cc(C=O)c1C", "Potency": "inactive"}, {"smiles": "O=C(Nc1ccccc1)Nc1ccccc1C(=O)NCCCN1CCOCC1", "Potency": "inactive"}, {"smiles": "Cc1ccc(Cn2c(=N)c(C(=O)NCC3CCCO3)cc3c(=O)n4cccc(C)c4nc32)cc1", "note": "(configuration not stated)", "Potency": "inactive"}, {"smiles": "Cc1ccc(Nc2nc(N)nc(CSc3nc4ccccc4s3)n2)cc1", "Potency": "39.8 µM (active)"}, {"smiles": "COC(=O)c1c(NC(=O)c2ccc(S(=O)(=O)N3CCCCC3C)cc2)sc2c1CCN(C(C)C)C2", "note": "(configuration not stated)", "Potency": "inactive"}, {"smiles": "Nc1c(C(=O)Nc2ccccc2)sc2nc(-c3ccco3)ccc12", "Potency": "inactive"}, {"smiles": "COCc1cc(C)nc2sc(C(=O)Nc3ccccc3F)c(N)c12", "Potency": "inactive"}, {"smiles": "COc1ccccc1C(CNC(=O)C1COc2ccccc2O1)N1CCCC1", "note": "(configuration not stated)", "Potency": "inactive"}]}]}
